Bioassay records from PubChem BioAssay.
NR2F2 inh = NR2F2 transcriptional activity inhibitors, primary screen, cell-based, luciferase reporter, HEK293T, luminescence; inhibition, % at 8.6 µM; 370,000 compounds, 0.7% hits; AID 686940, 2013; HEK293T NGFI-A luciferase reporter; COUP transcription factor 2 (Homo sapiens), P24468;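 active = inhibition above a per-plate cutoff, mean inhibition of test wells between control levels plus 3 SD, cut at about 38% in these data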;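 also: cells cotransfected with COUP-TFII expression vector driving the NGFI-A reporter; 0% = median of COUP-TF2 test wells and 100% = reporter-only cells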
SRC3 inh = SRC3 coactivator transcriptional activity inhibitors, primary screen, cell-based, luminescence. Nuclear receptor coactivator 3 (Homo sapiens), Q9Y6Q9. HEK293 GAL4-SRC3 luciferase reporter. inhibition, % at 3.6 µM. 360,000 compounds, 0.17% hits. AID 588352, 2011;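 active = inhibition above a per-campaign cutoff, the mean of all compounds plus 3 SD, cut at about 60% in these data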;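 also: 0% = DMSO-treated cells and 100% = gossypol-treated cells at 36 µM; higher means less SRC3-driven luciferase light from the GAL4 reporter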
NCOA1 inh = SRC1 coactivator transcriptional activity inhibitors, primary screen, cell-based, luminescence; HEK293 GAL4-SRC1 luciferase reporter; AID 588354, 2011; inhibition, % at 3.6 µM; Nuclear receptor coactivator 1 (Homo sapiens), Q15788; 360,000 compounds, 0.12% hits;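 active = inhibition above the campaign mean plus 3 SD, with each screening campaign given its own cutoff, cut at about 60% in these data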;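 also: 0% = DMSO treated cells and 100% = gossypol at 36 µM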
NR5A2 inv ag = LRH-1 (NR5A2) inverse agonists, primary screen, cell-based, luminescence, HEK293T, StAR-luciferase reporter; Nuclear receptor subfamily 5 group A member 2 (Homo sapiens), O00482; 360,000 compounds, 0.13% hits; LRH-1 transfected, 24 h; inhibition, % at 3.6 µM; AID 602396, 2012;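 active = inhibition above the mean inhibition of all tested compounds plus 3 SD, cut at about 73% in these data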;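 also: 0% = DMSO wells and 100% = reporter-only cells lacking LRH-1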
SRC2 inh = inhibition of GAL4-SRC2 driven luciferase reporter, primary screen, SRC2 inhibitor project, cell-based, luminescence; Nuclear receptor coactivator 2 (Homo sapiens), Q15596; HEK293 GAL4-SRC2 luciferase reporter; inhibition, % at 9 µM; 370,000 compounds, 0.17% hits;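 active = inhibition above the mean inhibition of all tested compounds plus 3 SD, set per campaign, cut at about 52% in these data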;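 also: 0% = DMSO treated cells and 100% = cells given Gossypol at 36 µM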
Gli-Sufu block = Gli-Sufu pathway antagonists, primary screen, luciferase luminescence, Sufu-KO-LIGHT cells, uHTS; Sufu-KO-LIGHT fibroblasts, Gli luciferase reporter luminescence; inhibition, % at 5 µM; 340,000 compounds, 0.74% hits; AID 588413, 2011;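 active = inhibition above about 55%, limit read from the data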;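 also: 0% = DMSO-treated cells and 100% = wells with medium but no cells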
Gal4-VP16 ctr = Gal4-VP16 luciferase reporter inhibitors, counter-screen for COUP-TFII antagonist project, cell-based, luminescence, HEK293; 2,500 compounds, 25% hits; shares compounds with NR2F2 inh; inhibition, % at 8.5 µM; in the data active = inhibition above about 13%
COUP-TFII conf = NR2F2 transcriptional activity inhibitors, confirmation, cell-based, luciferase reporter, HEK293, triplicate; shares compounds with NR2F2 inh; HEK293 NGFI-A luciferase reporter, luminescence; 2,500 compounds, 45% hits; inhibition, % at 8.5 µM;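 active = mean inhibition over three repeats above a set limit taken from the earlier primary screen, cut at about 38% in these data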;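 also: 100% = cells given the luciferase reporter alone without the COUP-TF2 vector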
* hit, by the source's call; · = no result shown. Hits are enriched below; roughly 1.3% of the tested compounds scored in any of these assays.

SMILES	NR2F2 inh	SRC3 inh	NCOA1 inh	NR5A2 inv ag	SRC2 inh	Gli-Sufu block	Gal4-VP16 ctr	COUP-TFII conf
CC(C)(C)OC(=O)NC1CCN(c2nc(-c3ccc(Br)cc3)cs2)CC1	39*	·	·	·	·	·	0	-4
COc1ccc(CNS(=O)(=O)CC2NCc3cc(OC)ccc32)cc1 (stereo not drawn)	14	·	·	·	-15	·	·	·
O=C(CNc1ccccc1F)Nc1cc(S(=O)(=O)N2CCCCC2)ccc1Cl	-39	10	-6	-15	12	-5	·	·
C=CCN1C(=O)[C@H](CC(=O)NCCCOCCCC)[C@@]2(C(=O)OCC)CCCC=C12	3	·	·	·	-8	·	·	·
O=C1C=CC2C3C(=O)N(c4ccccc4)C(=O)C3C1N2Cc1ccccc1 (stereo not drawn)	60*	13	22	24	75*	-12	17*	5
COc1cccc(-c2nnc3n2N=C(c2ccc(Cl)cc2)CS3)c1	18	·	·	·	23	·	·	·
COc1cc2cc(C(=O)Nc3ccc4c(c3)OCCO4)[nH]c2cc1OC	48*	55	54	46	40	35	-47	-9
CCN=C1NN=C(c2cc(C)n(Cc3ccco3)c2C)CS1	73*	62*	51	30	71*	71*	21*	92*
CN(Cc1ccccc1)C(=O)OCc1cn(Cc2ccc(F)cc2)nn1	-19	·	·	·	-16	·	·	·
O=C(O)C1CCCN(S(=O)(=O)c2ccc(F)cc2)C1 (stereo not drawn)	1	-4	-11	-18	-45	1	·	·
Cc1sc2cc3c(c(C(=O)c4ccccc4)[n+]2c1C)-c1cccc2cccc-3c12	60*	·	·	·	-19	70*	22*	55*
O=C(c1ccc(S(=O)(=O)Cc2ccccc2F)c([N+](=O)[O-])c1)N1CCCC1	-2	20	-9	-3	-1	10	·	·
Cc1ccc2oc(/N=C(\N)NC(=O)C(C)(C)C)nc2c1	93*	86*	83*	83*	81*	75*	88*	105*
Cn1nc(-c2ccccn2)nc2c(=O)n(C)c(=O)nc1-2	54*	93*	89*	84*	39	3	30*	33
CNc1nc(-c2ccc(OC)cc2)c(-c2ccc(OC)cc2)s1	41*	2	10	-2	3	-4	-17	-13
Cc1nc(CN(C)C(=O)c2cc(COc3ccc4ncccc4c3)on2)cs1	58*	30	12	36	29	50	0	52*
CCCCOc1ccc(C(=O)NC2CCCCN(Cc3ccc(C)cc3)C2=O)cc1 (stereo not drawn)	40*	·	·	·	19	·	-12	25
O=C(c1ccccc1)c1c2c(cc3sc4ccccc4[n+]13)-c1cccc3cccc-2c13	49*	56	30	72	6	76*	10	57*
CN(C(=O)c1cn(C)c2ccccc12)c1ccc(Oc2cccnc2)cc1	47*	·	·	·	23	·	-3	37
O=C(COC(=O)c1ccc[nH]c1=O)Nc1ccc(S(=O)(=O)N2CCCC2)cc1	2	1	-16	6	5	6	·	·
COC(=O)c1ccc(NC(=O)c2ccc(CN3CCOCC3)cc2)cc1	48*	1	-2	21	10	-5	-4	16
COC(=O)c1cc2c(c3c4cc(OC)ccc4n(S(=O)(=O)c4ccccc4)c13)C(=O)N(C)C2	7	·	·	·	-31	·	·	·
